LmPK inh – blocks Leishmania mexicana pyruvate kinase activity; Q27686; purified LmPK, Kinase-Glo ATP luminescence, 1 h; Potency, µM (highest dose often 57.5 µM), for the others: at the top dose activity change, negative = inhibition, actives largely listed as inhibitors; 290,000 compounds, 0.37% hits; AID 1721; further: potency means the concentration at half of the fitted maximal effect; on the % scale 0 is the no-effect control and ±100 the full control effect
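ATP generated from ADP (0.1 mM) and PEP (0.5 mM) by 0.1 nM LmPK over 1 h at room temperature (pH 7.2 imidazole buffer) was detected by coupled luciferase luminescence. Values were normalized to uninhibited and no-enzyme wells.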
Cycloheximide cs – affects cycloheximide protein synthesis inhibition readout, counter-screen. max response, %. 300,000 compounds, 12% hits. cell reporter, cycloheximide protein synthesis inhibition counterscreen; in the data active means max response mostly above about 13%, no sharp cut-off; inactive means mostly below about 14%; further: read at 38.3 µM for the half of the compounds with a filed dose; 0% is about no effect
RE007 growth inh – less growth of the S. pombe RE007 Vpr strain. Potency, µM (top dose mostly 92.2 µM), inactives show at the highest dose activity change, negative = less growth, most hits filed as inhibitors. 360,000 compounds, 0.21% hits. S. pombe RE007 Vpr strain, BacTiter-Glo ATP luminescence, 24 h; active means well fitted falling curve with a large enough effect; inconclusive means small, poorly fitted or top-dose-only effect; inactive means no such curve, though single readings can be large or run the other way; further: potency means the concentration at half of the fitted maximal effect; on the % scale 0 is the no-effect control and ±100 the full control effect; nearly all actives have a fitted effect of over 50% in size
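Fission yeast strain RE007, carrying one chromosomally integrated HIV-1 vpr copy, was seeded at OD 0.01 in PMG+AL medium with 23 nL pinned compound. After 24 h at 30 °C and 99% humidity, viability was read by BacTiter-Glo luminescence.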
TbPYK inhibitor – blocks Trypanosoma brucei pyruvate kinase; Q57TT1; TbPYK enzyme, Kinase-Glo Plus ATP luminescence, 45 min; Potency, µM (highest dose often 76.8 µM), inactives show at the top dose activity, negative = inhibition, actives largely listed as inhibitors; 410,000 compounds, 0.12% hits; AID 624173; further: potency means the concentration at half of the fitted maximal effect; on the % scale 0 is the no-effect control and ±100 the full control effect; nearly all actives have a fitted effect of over 50% in size
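Glycolytic pyruvate kinase of T. brucei was incubated with substrate, test compound and 130 uM ADP for 45 minutes at room temperature. Luminescent Kinase-Glo Plus signal was measured after 10 minutes.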
Giardia FBPA inh-1 – inhibitors of Giardia lamblia fructose-1,6-bisphosphate aldolase; A8B2U2; purified Giardia FBPA; Potency, µM (highest dose often 59.6 µM), without a hit: at the top dose activity, negative = inhibition, actives largely listed as inhibitors; 290,000 compounds, 0.71% hits; AID 2451; further: potency means the concentration at half of the fitted maximal effect; on the % scale 0 is the no-effect control and ±100 the full control effect; nearly all actives have a fitted effect of over 55% in size
Target sequence (A8B2U2 whole entry, looked up): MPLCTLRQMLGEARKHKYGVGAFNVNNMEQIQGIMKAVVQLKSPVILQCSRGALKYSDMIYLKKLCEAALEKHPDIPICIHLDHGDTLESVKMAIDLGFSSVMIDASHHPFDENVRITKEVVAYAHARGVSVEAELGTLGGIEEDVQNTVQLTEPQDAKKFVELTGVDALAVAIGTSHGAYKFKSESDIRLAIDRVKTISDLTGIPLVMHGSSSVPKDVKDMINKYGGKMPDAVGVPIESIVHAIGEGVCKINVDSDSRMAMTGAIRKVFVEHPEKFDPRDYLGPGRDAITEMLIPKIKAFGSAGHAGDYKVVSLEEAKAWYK
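40 nM FBPA preincubated 10 min at RT with compound (up to 57.5 uM final), then substrate plus GAPDH/TPI/NAD/arsenate coupling and diaphorase/resazurin added. Fluorescence read after 20 min at RT, 525/598 nm.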
Shiga toxin inh – blocks Shiga toxin action in Vero cells; Vero cells, Shiga toxin protein synthesis inhibition reporter; inhibition, % at 38.7 µM; 290,000 compounds, 9.2% hits; AID 2315; in the data active means inhibition mostly above about 28%, no sharp cut-off; inactive means mostly below about 43%; further: 0% is about no effect
Giardia growth – inhibitors of Giardia lamblia growth; AID 2785; 1,500 compounds, 5% hits; Giardia lamblia trophozoite growth inhibition; shares compounds with Giardia FBPA inh-1; Potency, µM (doses to about 57.5 µM), for the others: at the highest dose activity change, negative = inhibition, most hits filed as inhibitors;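 further: potency means the concentration at half of the fitted maximal effect; trophozoites exposed to compound for 48 h at 37 °C; on the % scale 0 is the no-effect control and ±100 the full control effect; nearly all actives have a fitted effect of over 70% in size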
Mammal cell tox – mammalian cytotoxicity of Giardia aldolase inhibitor hits. AID 2786. 1,500 compounds, 4% hits. mammalian cell viability counter-screen, qHTS. shares compounds with Giardia FBPA inh-1. Potency, µM (top dose mostly 57.5 µM), inactives show at the highest dose viability change, negative = toxicity, usual class: inhibitors;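 further: Chinese hamster ovary cells used as mammalian cytotoxicity surrogate; viability measured as cellular ATP by luminescence; potency means the concentration at half of the fitted maximal effect; compound exposure lasted 48 h before reading; on the % scale 0 is the no-effect control and ±100 the full control effect; nearly all actives have a fitted effect of over 60% in size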
Giardia FBPA inh-2 – confirmation of Giardia fructose-bisphosphate aldolase inhibitors | Potency, µM (doses to about 57.5 µM), for the others: at the highest dose activity change, negative = inhibition, most hits filed as inhibitors | shares compounds with Giardia FBPA inh-1 | 1,500 compounds, 5% hits | purified Giardia aldolase enzyme activity, qHTS; further: potency means the concentration at half of the fitted maximal effect; on the % scale 0 is the no-effect control and ±100 the full control effect; nearly all actives have a fitted effect of over 45% in size
Rabbit aldolase – selectivity test for Giardia aldolase inhibitors: rabbit aldolase. 1,500 compounds, 4% hits. shares compounds with Giardia FBPA inh-1. AID 2794. Potency, µM (series often up to 57.5 µM), for the others: at the highest dose activity, negative = inhibition, most hits filed as inhibitors. Rabbit muscle FBPA enzyme inhibition, selectivity counter-screen; further: potency means the concentration at half of the fitted maximal effect; on the % scale 0 is the no-effect control and ±100 the full control effect; nearly all actives have a fitted effect of over 60% in size
Target sequence (P00883 whole entry, looked up): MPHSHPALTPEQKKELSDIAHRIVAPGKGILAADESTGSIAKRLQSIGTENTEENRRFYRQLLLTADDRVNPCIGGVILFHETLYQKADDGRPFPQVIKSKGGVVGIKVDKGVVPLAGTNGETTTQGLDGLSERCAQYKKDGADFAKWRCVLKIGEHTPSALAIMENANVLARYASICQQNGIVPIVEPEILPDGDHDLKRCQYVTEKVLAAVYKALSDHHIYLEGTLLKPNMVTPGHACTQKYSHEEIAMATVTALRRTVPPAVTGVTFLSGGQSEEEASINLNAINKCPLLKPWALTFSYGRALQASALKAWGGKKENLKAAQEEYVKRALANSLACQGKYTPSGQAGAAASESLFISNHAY
GAPDH counter – counter-screen for Giardia aldolase inhibitors: GAPDH coupling enzyme | 1,500 compounds, 6% hits | GAPDH coupling enzyme counterscreen, biochemical, qHTS | shares compounds with Giardia FBPA inh-1 | Potency, µM (series often up to 57.5 µM), for the others: top-dose activity change, negative = inhibition, hits mostly inhibitors | AID 2795; further: potency means the concentration at half of the fitted maximal effect; on the % scale 0 is the no-effect control and ±100 the full control effect; nearly all actives have a fitted effect of over 55% in size
An asterisk follows results filed as active; ! = not confirmed by another sample; [ ] = dose if it differs, or a comment. The full list was thinned out, with hits kept by preference. Unless noted, the call rests on the fitted dose curve; in most records, active means well fitted curve in the direction sought with a large enough effect; inconclusive means small, poorly fitted or top-dose-only effect, or another doubt; inactive means no such curve, though single readings can be large; an effect the other way counts as inactive or inconclusive.

CCNC(=S)N/N=C(\C)c1ccco1 was read as LmPK inh 1%, Cycloheximide cs 4, RE007 growth inh -10%, TbPYK inhibitor -7%, Giardia FBPA inh-1 18µM*, Shiga toxin inh 15, Giardia growth 6%, Mammal cell tox -3%, Giardia FBPA inh-2 7%, Rabbit aldolase 5% and GAPDH counter 6%.
Screening O=S(=O)(CCc1ccncc1)C1Cc2cccc3cccc1c23 (configuration not stated) returned LmPK inh -3%, Cycloheximide cs -2, RE007 growth inh -1%, TbPYK inhibitor -3%, Giardia FBPA inh-1 -3% and Shiga toxin inh -11.
`CCCOc1ccc(-c2nonc2NC(=O)c2ccco2)cc1OCCC` gave TbPYK inhibitor 2%.
Screening CCOC(=O)[C@]12Cc3ccc(C)cc3[C@H]1N(C1CCCCC1)C(=O)c1ccccc12 returned RE007 growth inh -2% and TbPYK inhibitor 1%.
Screening CCCCNC(=O)c1ccc2nc(CC)c(N(CC)CCOC)n2c1 returned RE007 growth inh -20% and TbPYK inhibitor -4%.
For Cc1c(N=Nc2c(O)[nH]c(=O)[nH]c2=O)c(=O)n(-c2ccccc2)n1C the results were LmPK inh -3%, Cycloheximide cs 1, RE007 growth inh 5%, TbPYK inhibitor 4%, Giardia FBPA inh-1 16µM*, Shiga toxin inh -1, Giardia growth 2%[10.4 µM], Mammal cell tox 22%, Giardia FBPA inh-2 -3%, Rabbit aldolase -20% and GAPDH counter -9%.
CCOC(=O)C1(Cc2ccccc2)CCCN(C(=O)c2cn[nH]c2)C1 (configuration not stated) was read as LmPK inh -1%, Cycloheximide cs -2, RE007 growth inh -11%, TbPYK inhibitor -7%, Giardia FBPA inh-1 -12% and Shiga toxin inh -6.
Screening O=C(O)c1cc(-c2cc(C(=O)O)c3ccccc3n2)nc2ccccc12 returned LmPK inh 1%, Cycloheximide cs -3, Giardia FBPA inh-1 2.5µM*, Shiga toxin inh -4, Giardia growth -13%[38.3 µM], Mammal cell tox -11%, Giardia FBPA inh-2 -2%, Rabbit aldolase 4% and GAPDH counter -6%.
For Cc1c(C#N)c(O)n(CCO)c(=O)c1N=Nc1ccc2c(c1)COC2=O the results were LmPK inh -5%, Cycloheximide cs 27*, RE007 growth inh -12%, TbPYK inhibitor -9%, Giardia FBPA inh-1 20µM*, Shiga toxin inh 31, Giardia growth inconclusive, Mammal cell tox -5%, Giardia FBPA inh-2 inconclusive, Rabbit aldolase -28% and GAPDH counter -21%.
Screening Cc1[nH]c(=S)c(C#N)c(-c2ccco2)c1C(=O)N(C)C returned LmPK inh 11%, Cycloheximide cs 8, RE007 growth inh 27%, TbPYK inhibitor inconclusive, Giardia FBPA inh-1 20µM*, Shiga toxin inh -5, Giardia growth inconclusive, Mammal cell tox 8%, Giardia FBPA inh-2 -2%, Rabbit aldolase -3% and GAPDH counter 0%.
`CCOC(=O)C1CCCN(CCC(=O)Nc2ccc(Br)c(C)c2)C1` (configuration not stated) gave LmPK inh -4%, Cycloheximide cs -1, RE007 growth inh -11%, TbPYK inhibitor 4%, Giardia FBPA inh-1 14µM*, Shiga toxin inh -1, Giardia growth inconclusive, Mammal cell tox -8%, Giardia FBPA inh-2 4%, Rabbit aldolase 8% and GAPDH counter 10%.
O=C1CCCC(O)=C1C=Nc1ccc(O)cc1 was read as LmPK inh -3%, Cycloheximide cs 13, RE007 growth inh 0%, TbPYK inhibitor -1%, Giardia FBPA inh-1 1% and Shiga toxin inh 32.
Screening CCN(CC)c1ccc(C=C2C(=O)NC(=S)NC2=O)cc1 returned LmPK inh -18%, Cycloheximide cs 17, RE007 growth inh 8%, TbPYK inhibitor inconclusive, Giardia FBPA inh-1 14µM*, Shiga toxin inh 11, Giardia growth 14µM*, Mammal cell tox 0%, Giardia FBPA inh-2 -10%, Rabbit aldolase -1% and GAPDH counter 5%.
For CCOC(=O)[C@]12CCC=C1N(Cc1ccccc1)C(=O)[C@H](CC(=O)NCc1ccc(OC)c(OC)c1)C2 the results were RE007 growth inh -10% and TbPYK inhibitor 1%.
`CCOC(=O)c1cccc(NC(=S)NC(=O)c2cccnc2)c1` gave LmPK inh 3%, Cycloheximide cs -2, RE007 growth inh -6%, TbPYK inhibitor -5%, Giardia FBPA inh-1 10µM*, Shiga toxin inh 11, Giardia growth -12%[38.3 µM], Mammal cell tox 3%, Giardia FBPA inh-2 -10%, Rabbit aldolase -10% and GAPDH counter -2%.
`CC(=O)NC1C(=O)SC1(C)C` (configuration not stated) gave LmPK inh -6%, Cycloheximide cs -3, Giardia FBPA inh-1 16µM*, Shiga toxin inh -30, Giardia growth -10%, Mammal cell tox -5%, Giardia FBPA inh-2 -22%, Rabbit aldolase -4% and GAPDH counter -3%.
`CC(=O)Nc1ccc(-c2csc(N/N=C(/C)c3ccccc3)n2)cc1` gave LmPK inh 0%, Cycloheximide cs 12, RE007 growth inh 22%, TbPYK inhibitor -16%, Giardia FBPA inh-1 -26% and Shiga toxin inh 18.

Compound activity from PubChem.
